SARS PLP yeast: qHTS of Yeast-based Assay for SARS-CoV PLP; S. cerevisiae expressing SARS-CoV PLpro, growth rescue; hit rate 0.19% among 330,000; Potency, µM (doses to about 32.9 µM), inactives show top-dose activity, positive = growth rescue, usual class: activators; also: 0% is about no effect; nearly all actives have a fitted effect of over 55% in size
Pf growth 48h: Primary qHTS for delayed death inhibitors of the malarial parasite plastid, 48 hour incubation; P. falciparum luciferase growth in erythrocytes, 48 h; Potency, µM (doses to about 28.7 µM), inactives show at the highest dose activity change, negative = inhibition, usual class: inhibitors; hit rate 5.9% among 310,000; AID 504832, 2011; active = well fitted inhibition curve with a large enough effect; inconclusive = small, poorly fitted or top-dose-only effect, or another doubt; inactive = no such curve, though single readings can be large or run the other way; also: % is scaled to controls: 0 for no effect and ±100 for the full control effect
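Read-out is firefly luciferase luminescence from an integrated reporter in P. falciparum, so falling signal marks reduced parasite growth. Infected erythrocytes were at 2% hematocrit and 0.1% parasitemia (final) in Albumax-supplemented RPMI 1640.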
NS1 inh: qHTS Assay for Inhibitors of Influenza NS1 Protein Function | Potency, µM (titrated, usually from 46.1 µM), for inactives: top-dose activity, positive = more growth | hit rate 0.4% among 270,000; also: actives are rising curves; nearly all actives have a fitted effect of over 50% in size
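Growth recovery, yeast-based: influenza A NS1 expressed in S. cerevisiae causes slow growth, and suppressors are detected by OD600. The parent strain without NS1 is used as positive control.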
Pf growth 96h: Primary qHTS for delayed death inhibitors of the malarial parasite plastid, 96 hour incubation. hit rate 6.9% among 320,000. Potency, µM (titrated, usually from 28.7 µM), inactives show at the highest dose activity change, negative = inhibition, most hits filed as inhibitors. P. falciparum luciferase reporter growth, 96 h; active = well fitted inhibition curve with a large enough effect; inconclusive = small, poorly fitted or top-dose-only effect, or another doubt; inactive = no such curve, though single readings can be large or run the other way; also: % is scaled to controls: 0 for no effect and ±100 for the full control effect
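P. falciparum expressing integrated firefly luciferase, in erythrocytes at 2% hematocrit, 0.05% parasitemia, incubated with compounds 96 h at 37 C, 5% CO2. Growth inhibition read as loss of luminescence; two-generation exposure targets delayed-death apicoplast inhibitors.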
The depositor's hits bear a star; u = inconclusive; x = not tested or not shown; [ ] = another dose, or the depositor's remark. Compounds with a hit are over-represented: about 10% of the library has one in this group of screens. Unless noted, calls follow the shape of the full dose curve. Potency is read from the fitted curve at half-maximal effect.

SMILES	SARS PLP yeast	Pf growth 48h	NS1 inh	Pf growth 96h
CN1C(C(=O)NCc2ccccc2)CC2Cn3c(nc4cc5ccccc5cc43)C21 (configuration not stated)	1%	u	-7%	u
COC(=O)C1=C(c2ccc(Cl)c(C(F)(F)F)c2)C[C@@H]2CC[C@H]1N2C(=O)N1CCOCC1	-8%	u	x	u
CO[C@H]1[C@@H](OC(N)=O)[C@H](O)[C@@H](Oc2ccc3c(O)c(NC(=O)c4ccc(O)c(CC=C(C)C)c4)c(=O)oc3c2C)OC1(C)C	x	-6%[12.8 µM]	x	-4%[12.8 µM]
CCC(C)C1O[C@]2(C=CC1C)CC1CC(C/C=C(\C)[C@H](OC3CC(OC)C(O[C@H]4CC(OC)[C@@H](O)C(C)O4)C(C)O3)[C@@H](C)/C=C/C=C3\COC4C(O)C(C)=C[C@H](C(=O)O1)[C@@]34O)O2 (some centres not stated)	x	15µM*	x	13µM*
CC(C)(C)NC(=O)NC(=O)CN1CCN(S(=O)(=O)c2ccccc2)CC1	-4%	15%	u	-2%
CN1C/C(=C/c2ccsc2)C(=O)/C(=C/c2ccsc2)C1	-11%	2%	-11%	u
C=CCn1c(=O)[nH]c2cc(C(=O)N3CCN(c4ccc(C(C)=O)cc4)CC3)ccc2c1=O	-12%	x	-9%	6.6µM*
COc1ccc(C(=O)NC2CCCc3c2cnn3-c2cccc(C)c2C)o1 (configuration not stated)	-6%	u	-12%	4%
CN/N=C(\Cc1nc2ccccc2[nH]1)c1ccc([N+](=O)[O-])cc1	-6%	u	0%	u
CC(Nc1ncnc2nc[nH]c12)c1ccccc1 (configuration not stated)	3%	u	-32%	13µM*
CC(C#N)N1CCN(S(=O)(=O)c2ccc3c(c2)CCC3)CC1 (configuration not stated)	3%	-15%	x	-24%
Cc1nc(CS(=O)c2ccccc2)cc(N2CCOCC2)n1 (configuration not stated)	0%	u	3%	8.3µM*
CN1C(=O)N(CC(=O)N2CCN(S(=O)(=O)c3ccc4c(c3)CCC4)CC2)C(=O)C12CCCCC2	-4%	3%	x	35%
COc1ccccc1N1CCN(C(c2cccs2)C(C)NS(=O)(=O)c2ccccc2)CC1 (configuration not stated)	0%	u	x	7.4µM*
Cc1cccc(C)c1NC(=O)CSc1nnc(Cn2nnc(-c3ccccc3)n2)n1-c1ccccc1	-13%	9.3µM*	-53%	-17%
COCCCNC(=O)CSc1nc2cc(C(=O)NCCOC)ccc2c(=O)n1Cc1ccc2c(c1)OCO2	-2%	u	-8%	u
NC(=O)CC(NC(=O)c1ccccc1)c1ccc(N2CCN(c3ccccc3)CC2)c([N+](=O)[O-])c1 (configuration not stated)	-14%	-18%	21%	15µM*
CN(C)S(=O)(=O)c1ccc(NC(=O)CNc2cc(S(=O)(=O)N3CCCC3)ccc2OCC(F)(F)F)cc1	13%	u	16%	13µM*
CCCCOc1ccccc1N1CCN(CCCN2C(=O)C3CCCN3C2=O)CC1 (configuration not stated)	2%	-19%	4%	u
CCOc1ccccc1NC(=O)COC(=O)CCOc1cc(C)ccc1C	-16%	-17%	x	12%
COc1ccc(S(=O)(=O)NCC2CCCN(C(=O)CCC(F)(F)F)C2)cc1 (configuration not stated)	0%	-16%	17%	119%
COc1ccc(CCC(=O)Nc2cc(Cl)ccc2N2CCN(C)CC2)cc1	-7%	7.4µM*	11%	4.7µM*
O=C(Cc1cccs1)N1CCCC(c2nc3c(nnn3Cc3ccccc3Cl)c(=O)[nH]2)C1 (configuration not stated)	2%	5.2µM*	-3%	32%
CCN1C(=O)[C@@H]2[C@@H](c3ccc(-c4ccc(Cl)c(Cl)c4)c(OC)c3)N3CCC[C@@]3(C(=O)OC)[C@@H]2C1=O	-7%	5.2µM*	x	0.83µM*
N=c1c(C(=O)NCCN2CCOCC2)cc2c(=O)n3ccccc3nc2n1CCc1ccccc1	-4%	3.3µM*	-2%	3.3µM*
SMILES	SARS PLP yeast	Pf growth 48h	NS1 inh	Pf growth 96h
CCOC(=O)c1c(C)[nH]c(C)c1C(=O)CN1C(=O)NC(CC(C)C)C1=O (configuration not stated)	3%	9.3µM*	4%	26%
Cc1ccc(CSc2nnc(CCCCCNC(=O)OC(C)(C)C)o2)cc1	0%	u	-33%	-20%
O=c1c(Cl)nc2cc(Cl)ccc2n1CCNc1ncc(C(F)(F)F)cc1Cl	6%	13µM*	-50%	u
COc1ccc(Cn2c(=O)[nH]c3cc(C(=O)N4CCN(c5ccc(OC)cc5)CC4)ccc3c2=O)cc1	-16%	-26%	4%	24%
O=C(NC(=S)N(CCCCO)C1CCCCC1)c1sc2ccccc2c1Cl	-4%	u	-43%	u
O=C(Nc1ccnn1C1CCN(C(=O)CCc2ccc(F)cc2)CC1)C1CCOC1 (configuration not stated)	2%	u	3%	1%
COc1ccc(Cc2nnc(NC(=O)c3ccccc3C)s2)cc1	-2%	34%	-7%	2.1µM*
Cc1onc(-c2c(Cl)cccc2Cl)c1C(=O)N1CCc2ccccc2C1	0%	10µM*	-18%	7.4µM*
CCCCC1(C)Nc2ccccc2-c2nc3ccccc3n21 (configuration not stated)	-10%	2.1µM*	-87%	1.3µM*
CC1CN(O)C2CCc3c(no[n+]3[O-])C12O (configuration not stated)	x	14%	-4%	34%
CCOC(=O)c1ccc(N2C(=O)C3C(C2=O)C(C(=O)c2ccc(Cl)cc2)N2CCCC32)cc1 (configuration not stated)	-8%	13µM*	-11%	17%
O=C(c1ccc2c(=O)n(-c3ccccc3)c(=O)[nH]c2c1)N1CCN(c2ccc(F)cc2)CC1	4%	-16%	-17%	38%
CCCCNc1nc2sc3c(c2c(=O)n1-c1cccc(Cl)c1)CCN(C)C3	-1%	1.9µM*	0%	0.37µM*
CN(Cc1ccc(C(C)(C)C)cc1)C(=O)c1ccc2c(=O)n3c(nc2c1)CCC3	0%	13µM*	x	u
Cc1nn2c([nH]c(=O)c3ccccc32)c1C=O	-7%	u	-178%	12µM*
CCOc1ccc(NC(=O)CN(C)C(=O)c2cccnc2Sc2ccccc2Cl)cc1OCC	-3%	u	x	13%
COC(=O)C1=C(c2ccc(F)cc2OCc2ccccc2)C[C@@H]2CC[C@H]1N2C(=O)N1CCC(O)CC1	-5%	12µM*	x	u
CC(=O)N1CCOc2ccc(S(=O)(=O)NCC3CCC(C(=O)Nc4ccc(C)cn4)CC3)cc21 (configuration not stated)	-2%	-16%	-12%	u
Clc1ccc(C2[C@H]3CN(Cc4ccc(-c5ccccc5)cc4)[C@H](c4ccccc4)C34CC2(c2ccccc2)C4)cn1 (some centres not stated)	-2%	u	3%	-24%
COc1ccc(N2CCN(C(=O)c3ccc4c(=O)n(Cc5ccc6c(c5)OCO6)c(=O)[nH]c4c3)CC2)cc1	-1%	0%	8%	13%
Cc1ccccc1C1=NCC(=O)N(CC(=O)N2CCCCC2)c2sc(C)c(C)c21	0%	u	-19%	13µM*
CCOc1ccccc1N(C(=O)c1snc(C(N)=O)c1N)C(C(=O)NC1CCCC1)c1ccco1 (configuration not stated)	-1%	u	-46%	-7%

Source: PubChem (National Center for Advancing Translational Sciences (NCATS))
